Laboratory results: the supplement of paper PMC10849652
Targets with a hit are over-represented here; the source holds about 7,900 in all. About 0.6% of all pairs of compound and target were hits. Unmarked numbers belong to inactive results.

Experiments:
Experiment in all cases: log2 fold change, soluble protein after heating vs DMSO (PISA); higher = thermal stabilisation; K562 cells, 10 uM, 30 min; active = over 0.2 and 3.5 SD of the protein, either way, in both replicates (recomputed)
bafetinib = compound: Cc1ccc(NC(=O)c2ccc(CN3CC[C@H](N(C)C)C3)c(C(F)(F)F)c2)cc1Nc1nccc(-c2cncnc2)n1 [bafetinib]
Method in brief: (§1)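 Soluble protein was defined as the supernatant after 21,000xg for 90 min. It came from K562 cells at 2×10^6 cells/mL given 10 μM compound for 30 min, heated in aliquots for 3 min across 48°C-58°C, pooled, and extracted in PBS with 0.5% NP-40 at 4°C, and was quantified by TMTpro 16plex LC-MS/MS with equalised channel sums. Thermal stability against control samples, from duplicates, is reported as log2 fold change.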

[1] = compound: Cc1cccc(CC(=O)N2CCc3c2ccc(-c2cn(C)c4ncnc(N)c24)c3F)n1
Method in brief: as §1

nilotinib = compound: Cc1cn(-c2cc(NC(=O)c3ccc(C)c(Nc4nccc(-c5cccnc5)n4)c3)cc(C(F)(F)F)c2)cn1 [nilotinib]
Method in brief: as §1

[2] = compound: Cc1nc(Nc2n[nH]c3c2CN(C(=O)N[C@H](CN(C)C)c2ccccc2)C3(C)C)c2sccc2n1
Method in brief: as §1

dasatinib = compound: Cc1nc(Nc2ncc(C(=O)Nc3c(C)cccc3Cl)s2)cc(N2CCN(CCO)CC2)n1 [dasatinib]
Method in brief: as §1

[3] = compound: Cc1ncc(-c2ccnc(Nc3ccc(S(C)(=O)=O)cc3)n2)n1C(C)C
Method in brief: as §1

[4] = compound: Cn1cc(-c2ccc3c(c2)CCN3C(=O)Cc2cccc(C(F)(F)F)c2)c2c(N)ncnc21
Method in brief: as §1

[5] = compound: Cn1cc(-c2ccc3nnc(C(F)(F)c4ccc5ncccc5c4)n3n2)cn1
Method in brief: as §1

tipifarnib = compound: Cn1cncc1[C@@](N)(c1ccc(Cl)cc1)c1ccc2c(c1)c(-c1cccc(Cl)c1)cc(=O)n2C [tipifarnib]
Method in brief: as §1

mubritinib = compound: FC(F)(F)c1ccc(/C=C/c2nc(COc3ccc(CCCCn4ccnn4)cc3)co2)cc1 [mubritinib]
Method in brief: as §1

[6] = compound: NC(=O)Nc1cc(-c2cccc(F)c2)sc1C(=O)N[C@H]1CCCNC1
Method in brief: as §1

[7] = compound: NC(=O)c1cnc(N[C@@H]2CCCC[C@@H]2N)nc1Nc1cccc(-n2nccn2)c1
Method in brief: as §1

[8] = compound: NC1(c2ccc(-c3nc4ccn5c(=O)[nH]nc5c4cc3-c3ccccc3)cc2)CCC1
Method in brief: as §1

[9] = compound: NCC(=O)Nc1ccc(-n2nc(C(F)(F)F)cc2-c2ccc3c(ccc4ccccc43)c2)cc1
Method in brief: as §1

entinostat = compound: Nc1ccccc1NC(=O)c1ccc(CNC(=O)OCc2cccnc2)cc1 [entinostat]
Method in brief: as §1

vorinostat = compound: O=C(CCCCCCC(=O)Nc1ccccc1)NO [vorinostat]
Method in brief: as §1

citarinostat = compound: O=C(CCCCCCNC(=O)c1cnc(N(c2ccccc2)c2ccccc2Cl)nc1)NO [citarinostat]
Method in brief: as §1

silmitasertib = compound: O=C(O)c1ccc2c(c1)nc(Nc1cccc(Cl)c1)c1ccncc12 [silmitasertib]
Method in brief: as §1

[10] = compound: O=C1NC(=O)C(c2cnc3ccccn23)=C1c1cn2c3c(cc(F)cc13)CN(C(=O)N1CCCCC1)CC2
Method in brief: as §1

[11] = compound: c1cc(OCCN2CCCCC2)cc(-c2n[nH]c3ccc(-c4nnc[nH]4)cc23)c1
Method in brief: as §1

UniProt Q9Y680, sequence (Q9Y680 whole entry, looked up): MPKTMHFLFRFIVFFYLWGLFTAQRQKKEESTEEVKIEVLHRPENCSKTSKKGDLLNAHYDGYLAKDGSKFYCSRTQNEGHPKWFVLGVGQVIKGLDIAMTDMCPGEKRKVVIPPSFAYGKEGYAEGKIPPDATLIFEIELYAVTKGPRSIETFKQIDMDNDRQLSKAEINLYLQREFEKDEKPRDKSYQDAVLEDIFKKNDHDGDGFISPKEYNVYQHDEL
UniProt P15586, sequence (P15586 whole entry, looked up): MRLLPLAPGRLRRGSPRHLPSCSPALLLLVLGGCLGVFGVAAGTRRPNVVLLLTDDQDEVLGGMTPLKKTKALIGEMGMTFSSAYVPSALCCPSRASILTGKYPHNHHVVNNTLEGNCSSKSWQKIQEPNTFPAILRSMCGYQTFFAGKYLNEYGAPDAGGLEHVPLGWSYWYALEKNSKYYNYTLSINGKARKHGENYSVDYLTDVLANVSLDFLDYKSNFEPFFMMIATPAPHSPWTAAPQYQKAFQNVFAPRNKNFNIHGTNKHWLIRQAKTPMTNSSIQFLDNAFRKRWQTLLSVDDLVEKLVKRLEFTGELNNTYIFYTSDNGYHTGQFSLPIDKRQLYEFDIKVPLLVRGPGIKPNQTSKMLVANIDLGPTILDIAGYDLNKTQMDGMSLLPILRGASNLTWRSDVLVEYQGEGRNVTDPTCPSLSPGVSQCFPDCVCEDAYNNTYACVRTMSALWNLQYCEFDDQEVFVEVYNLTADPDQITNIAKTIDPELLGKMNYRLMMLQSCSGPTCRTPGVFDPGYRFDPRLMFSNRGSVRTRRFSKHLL
UniProt P05114, sequence (P05114 whole entry, looked up): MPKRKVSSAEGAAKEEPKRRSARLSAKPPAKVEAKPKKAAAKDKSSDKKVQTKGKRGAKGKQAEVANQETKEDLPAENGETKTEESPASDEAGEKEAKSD
UniProt Q8WXD5, sequence (Q8WXD5 whole entry, looked up): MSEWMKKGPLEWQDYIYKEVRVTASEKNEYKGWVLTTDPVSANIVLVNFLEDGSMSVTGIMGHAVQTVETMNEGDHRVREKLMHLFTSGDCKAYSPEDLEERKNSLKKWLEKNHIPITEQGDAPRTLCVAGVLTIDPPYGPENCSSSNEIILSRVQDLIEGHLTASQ
UniProt Q9H0R4, sequence (Q9H0R4 whole entry, looked up): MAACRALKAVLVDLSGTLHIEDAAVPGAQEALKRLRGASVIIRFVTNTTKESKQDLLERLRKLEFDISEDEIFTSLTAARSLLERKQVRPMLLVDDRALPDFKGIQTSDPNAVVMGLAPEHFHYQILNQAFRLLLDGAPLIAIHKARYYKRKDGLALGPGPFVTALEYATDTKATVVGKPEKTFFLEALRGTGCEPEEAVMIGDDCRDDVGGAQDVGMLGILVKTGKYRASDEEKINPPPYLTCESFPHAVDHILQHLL
UniProt P55084, sequence (P55084 whole entry, looked up): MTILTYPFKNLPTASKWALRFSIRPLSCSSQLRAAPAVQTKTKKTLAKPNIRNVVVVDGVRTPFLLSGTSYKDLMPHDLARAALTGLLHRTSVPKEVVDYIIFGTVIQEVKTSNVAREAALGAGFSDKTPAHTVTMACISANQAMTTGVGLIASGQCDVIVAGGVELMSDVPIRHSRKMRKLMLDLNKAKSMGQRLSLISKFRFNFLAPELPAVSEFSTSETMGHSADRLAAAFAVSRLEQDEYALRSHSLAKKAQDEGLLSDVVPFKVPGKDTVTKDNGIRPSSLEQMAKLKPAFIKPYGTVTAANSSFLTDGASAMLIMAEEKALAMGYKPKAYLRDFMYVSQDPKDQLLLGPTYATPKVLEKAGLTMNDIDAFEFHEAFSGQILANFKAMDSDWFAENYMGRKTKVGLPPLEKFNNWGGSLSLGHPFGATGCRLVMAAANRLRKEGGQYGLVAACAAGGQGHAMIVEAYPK
UniProt Q03013, sequence (Q03013 whole entry, looked up): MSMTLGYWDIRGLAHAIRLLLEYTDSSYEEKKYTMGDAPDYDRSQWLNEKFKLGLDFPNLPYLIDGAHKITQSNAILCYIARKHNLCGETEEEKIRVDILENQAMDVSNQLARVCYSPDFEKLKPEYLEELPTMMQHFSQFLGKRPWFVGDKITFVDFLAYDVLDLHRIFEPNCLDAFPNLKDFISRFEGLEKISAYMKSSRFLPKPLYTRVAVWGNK
UniProt P49840, sequence (P49840 whole entry, looked up): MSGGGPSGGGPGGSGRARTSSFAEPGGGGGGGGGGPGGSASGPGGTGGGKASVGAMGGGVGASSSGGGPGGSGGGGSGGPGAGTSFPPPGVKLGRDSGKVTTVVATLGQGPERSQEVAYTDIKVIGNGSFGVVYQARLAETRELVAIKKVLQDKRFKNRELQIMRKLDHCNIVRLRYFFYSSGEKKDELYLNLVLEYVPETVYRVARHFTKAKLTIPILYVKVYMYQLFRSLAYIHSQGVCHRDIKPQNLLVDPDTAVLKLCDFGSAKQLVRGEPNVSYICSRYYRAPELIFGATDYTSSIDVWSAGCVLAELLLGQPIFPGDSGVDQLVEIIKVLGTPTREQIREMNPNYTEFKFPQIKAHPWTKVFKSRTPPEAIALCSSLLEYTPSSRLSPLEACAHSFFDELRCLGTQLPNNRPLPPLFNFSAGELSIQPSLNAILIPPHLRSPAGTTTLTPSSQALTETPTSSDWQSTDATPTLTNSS
UniProt P09105, sequence (P09105 whole entry, looked up): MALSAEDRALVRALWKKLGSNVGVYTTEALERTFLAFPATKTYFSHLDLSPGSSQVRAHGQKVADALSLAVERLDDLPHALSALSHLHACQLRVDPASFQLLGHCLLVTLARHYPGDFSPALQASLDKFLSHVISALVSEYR
UniProt Q9BTY2, sequence (Q9BTY2 whole entry, looked up): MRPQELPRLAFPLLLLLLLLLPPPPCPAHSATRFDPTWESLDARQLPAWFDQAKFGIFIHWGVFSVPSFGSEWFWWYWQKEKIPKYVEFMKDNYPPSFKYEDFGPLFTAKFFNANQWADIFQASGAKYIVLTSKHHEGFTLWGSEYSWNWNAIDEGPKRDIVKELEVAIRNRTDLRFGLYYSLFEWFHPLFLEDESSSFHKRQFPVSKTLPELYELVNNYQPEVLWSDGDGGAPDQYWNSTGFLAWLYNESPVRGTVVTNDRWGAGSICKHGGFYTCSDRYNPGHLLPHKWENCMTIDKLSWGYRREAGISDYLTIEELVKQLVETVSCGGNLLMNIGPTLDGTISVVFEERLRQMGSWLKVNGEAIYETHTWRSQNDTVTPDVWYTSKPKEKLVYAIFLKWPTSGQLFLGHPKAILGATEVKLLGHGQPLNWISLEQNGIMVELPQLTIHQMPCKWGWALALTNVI
UniProt P08236, sequence (P08236 whole entry, looked up): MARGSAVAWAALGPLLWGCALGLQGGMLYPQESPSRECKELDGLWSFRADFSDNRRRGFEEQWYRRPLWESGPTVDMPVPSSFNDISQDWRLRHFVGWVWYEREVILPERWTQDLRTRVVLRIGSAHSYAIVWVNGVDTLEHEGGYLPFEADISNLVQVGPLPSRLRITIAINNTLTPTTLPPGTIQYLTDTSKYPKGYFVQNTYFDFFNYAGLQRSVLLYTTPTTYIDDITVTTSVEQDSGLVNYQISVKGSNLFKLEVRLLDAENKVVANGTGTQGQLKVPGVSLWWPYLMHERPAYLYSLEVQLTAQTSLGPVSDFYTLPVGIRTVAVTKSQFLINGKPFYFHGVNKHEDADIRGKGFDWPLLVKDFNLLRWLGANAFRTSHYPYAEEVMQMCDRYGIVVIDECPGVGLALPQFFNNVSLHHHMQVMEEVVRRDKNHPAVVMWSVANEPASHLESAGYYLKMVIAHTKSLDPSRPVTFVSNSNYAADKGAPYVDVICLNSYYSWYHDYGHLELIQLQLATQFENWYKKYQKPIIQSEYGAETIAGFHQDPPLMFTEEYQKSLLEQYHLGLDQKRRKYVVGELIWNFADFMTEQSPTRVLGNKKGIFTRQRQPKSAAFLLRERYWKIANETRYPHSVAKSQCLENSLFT

Target | log2 fold change (bafetinib) | log2 fold change [1] | log2 fold change (nilotinib) | log2 fold change [2] | log2 fold change (dasatinib) | log2 fold change [3] | log2 fold change [4] | log2 fold change [5] | log2 fold change (tipifarnib) | log2 fold change (mubritinib) | log2 fold change [6] | log2 fold change [7] | log2 fold change [8] | log2 fold change [9] | log2 fold change (entinostat) | log2 fold change (vorinostat) | log2 fold change (citarinostat) | log2 fold change (silmitasertib) | log2 fold change [10] | log2 fold change [11]
HDHD2 (UniProt Q9H0R4) | 0.068 | 0.018 | 0.024 | -0.04 | 0.042 | 0.006 | 0.019 | 0.028 | -0.011 | 0.045 | 0.091 | -0.016 | -0.023 | 0.048 | -0.01 | -0.018 | 0.033 | -0.007 | 0.131 | -0.012
HADHB (UniProt P55084) | 0.251 | 0.132 | 0.074 | -0.106 | -0.072 | 0.032 | 0.155 | 0.108 | -0.264 | 0.571 (active) | -0.079 | 0.021 | 0.104 | 0.078 | 0.014 | 0 | 0.037 | -0.115 | 0.716 (active) | -0.056
FKBP7 (UniProt Q9Y680) | 0 | -0.04 | 0.055 | -0.058 | 0.064 | 0 | 0.071 | 0.012 | 0.027 | 0.031 | -0.034 | -0.017 | 0.005 | -0.037 | -0.029 | -0.017 | -0.02 | 0.079 | 0.008 | -0.097
HMGN1 (UniProt P05114) | -0.014 | -0.012 | -0.022 | 0.057 | 0.146 | 0.019 | -0.022 | -0.048 | 0.066 | -0.049 | 0 | 0.024 | 0.144 | 0.03 | -0.053 | -0.048 | -0.096 | 0.037 | -0.003 | -0.023
GSK3A (UniProt P49840) | -0.052 | -0.027 | -0.01 | 0.308 (active) | -0.024 | 0.383 (active) | -0.004 | 0.011 | -0.033 | 0.038 | -0.02 | 0.014 | -0.054 | 0.051 | -0.03 | -0.053 | 0.015 | -0.004 | 0.454 (active) | 0.193
HBQ1 (UniProt P09105) | 0.028 | 0.046 | 0.054 | -0.004 | 0.102 | -0.043 | 0.12 | 0.117 | -0.125 | 0.039 | 0.058 | -0.048 | -0.043 | 0.006 | 0.014 | -0.05 | 0.032 | -0.047 | -0.119 | 0.021
GUSB (UniProt P08236) | 0.016 | -0.013 | 0.218 | -0.115 | 0.053 | 0.117 | -0.059 | -0.007 | 0.16 | -0.136 | -0.044 | 0.029 | 0.047 | 0.067 | -0.066 | 0.049 | 0.148 | -0.011 | 0.057 | -0.059
GSTM4 (UniProt Q03013) | 0.021 | 0.002 | 0.001 | 0.088 | 0 | -0.018 | 0.026 | -0.141 | -0.023 | -0.08 | -0.071 | -0.046 | -0.121 | 0.023 | -0.068 | -0.013 | -0.079 | 0.137 | 0.151 | 0.199
FUCA2 (UniProt Q9BTY2) | -0.809 (active) | -0.022 | 0.032 | 0.001 | 0.022 | -0.009 | 0.012 | -0.019 | 0.077 | 0.013 | 0.004 | -0.037 | -0.499 (active) | 0.013 | -0.03 | -0.033 | 0.042 | 0.032 | 0.032 | -0.551 (active)
GEMIN6 (UniProt Q8WXD5) | -0.011 | -0.042 | 0.004 | 0.015 | -0.024 | -0.022 | 0.018 | 0.306 (active) | -0.002 | 0.067 | 0.066 | 0.015 | -0.108 | 0.099 | -0.005 | -0.04 | -0.12 | 0.015 | -0.139 | -0.106
GNS (UniProt P15586) | -0.156 | -0.002 | 0.003 | 0.037 | 0.006 | -0.033 | 0.008 | -0.028 | 0.02 | -0.004 | 0.002 | 0 | -0.109 | 0.01 | -0.006 | -0.036 | 0.019 | -0.026 | -0.049 | 0.003
